# Several values for one entry are separate records, joined by “and”; a condition that tells them apart may be missing. Equal entries are not always repeated. Hit rate of the full screen: of about 340,000 compounds, about 12,000 (3.5%) were called active. Not shown: some 18% with an inconclusive outcome. The sample holds actives, similar compounds and a random draw of the others, so the mix is not that of the screen. Calls follow the shape of the dose curve; as a rule, active = well fitted inhibition curve with a large enough effect; inconclusive = small, poorly fitted or top-dose-only effect, or another doubt; inactive = no such curve, though single readings can be large or run the other way. Some compounds were tested as several samples or in several runs, with calls that do not always agree.
# Assay: qHTS Assay for Inhibitors of Hepatitis C Virus (HCV)
# Settings: Huh7.5.1 HCVcc-Cre infection, luciferase reporter, 44 h; series mostly up to 41.8 µM; activity change, negative = inhibition: at the top concentration
# Excerpt: Hepatitis C virus (HCV) infects about 200 million people in the world. Many infected people progress to chronic liver disease including cirrhosis with a risk of developing liver cancer. To date, there is no effective vaccine for hepatitis C. Current therapy based on interferon is only effective in about half of the patients and is associated with significant adverse effects. The fraction of people with HCV who can complete a successful treatment is estimated to be no more than 10 percent. Recent development of direct-acting antivirals against HCV, such as protease and polymerase inhibitors, is promising but still requires combination with peginterferon and ribavirin for maximal efficacy. In addition, these agents are associated with high rate of resistance and many have significant side effects. Due to the lack of a culture system for infectious HCV, the search for new HCV drugs has been greatly hampered. […] High-throughput screening (HTS) with an infectious HCV system would cover the complete spectrum of potentially druggable targets in all stages of HCV lifecycle, and would have more biological relevance than other cell-based assays. Moreover, targeting several key processes in the viral life cycle may not only increase antiviral efficacy; more importantly, it may also reduce the capacity of the virus to develop resistance to the compound. The goal of this project is to identify novel HCV inhibitors as new therapies for hepatitis C, using a highly sensitive and specific assay platform which is based on a HCV infectious cell culture system established in the laboratory and adapted for high-throughput HCV drug screen. NIH Chemical Genomics Center [NCGC] NIH Molecular Libraries Probe Centers Network [MLPCN] MLPCN Grant: MH095511 Assay Submitter (PI): Jake Liang, NIDDK
# The assay will start with plating 1,000 cells/well in 3 µL volume and culture for 4 h. Then 23 nL of compounds from the library collection will be added to each well, followed by adding 2.5 µL of HCVcc-Cre virus (~ 0.5 moi) and further cultured for 44 h before the luciferase assay. A volume of 4.5 µL luciferase substrates will be added to each well and the plates will be incubated at room temperature for 15 min. and then read for 15 sec. for the luciferase activity
# % is scaled to controls: 0 for no effect and ±100 for the full control effect.
SMILES,"activity change, negative = inhibition",Potency
COc1ccc2oc(C(=O)N(CC(C)C)C3CCS(=O)(=O)C3)c(C)c2c1 (stereo not drawn),-5.42% (inactive),–
COc1cc(OC)cc(C(=O)Nc2ccc(S(=O)(=O)Nc3cc(C)on3)cc2)c1,21.4% (inactive),–
CCOc1ccc(NC(=O)CN(C)C(=O)Cc2sc(C)nc2-c2ccc(F)cc2)cc1OCC,-12.3% (inactive),–
O=C(/C=C/c1ccco1)Nc1cccc(-c2nc3ccccc3[nH]2)c1,-7.35% (inactive),–
CCOc1cc(NC(=S)NCc2ccco2)c(OCC)cc1NC(=O)c1ccco1,–,2.82 µM (active)
O=C(Nc1ccccc1Cl)/C(Cl)=C(\Cl)S(=O)c1ccccc1 (stereo not drawn),–,11.2 µM (active)
CC[C@]12c3[nH]c4cc(CCC(=O)N(C)C)ccc4c3CCN1C(=O)[C@@H](CC(=O)NCCCN(C)C)C[C@@H]2C(=O)N1CCN(C(=O)c2ccco2)CC1,7.67% (inactive),–
CCOc1ccc(NC(=O)CN(C)C(=O)CSc2ccccc2)cc1OCC,-2.17% (inactive),–
COC(=O)c1ccc(/C=C/c2c(-c3ccc(OC)cc3)sc3ccccc23)cc1,20.7% (inactive),–
CC(C)(C)OC(=O)C[C@@H]1C/C=C\C[C@@H](CC(=O)NCCO)C(=O)N[C@H](Cc2c[nH]c3ccccc23)COC1=O,12.1% (inactive),–
COc1ccc(S(=O)(=O)N2CCN(CC(=O)N3c4ccccc4CC3C)CC2)cc1OC (stereo not drawn),1.67% (inactive),–
COc1ccc(C(CNC(=O)c2ccc(S(=O)(=O)Nc3ccccc3C)cc2)N2CCOCC2)cc1 (stereo not drawn),-0.659% (inactive),–
O=C(CSc1nc2ccccc2c(=O)n1-c1ccc(F)cc1)NC1CC1,-11.8% (inactive),–
Brc1ccccc1CN1CCC(Cc2ccccc2)CC1,13.6% (inactive),–
CCOc1ccccc1NC(=S)C(=C([O-])c1ccc2c(c1)OCCO2)[n+]1ccc(CC)cc1,6.44% (inactive),–
Cc1nc(C)c(-c2csc(NCCc3ccccc3)n2)s1,–,2.82 µM (active)
COc1ccc(C(C(=O)NC2CCCCC2)N(C(=O)CCl)c2ccccc2Cl)cc1 (stereo not drawn),–,2.82 µM (active)
O=C(NNC(=O)C1CCN(c2ncccn2)CC1)c1ccccc1,10.3% (inactive),–
O=C(CN1CCN(c2ccccc2O)CC1)NC(=O)NCc1ccccc1,-28.3% (inactive),–
CCC(C)N(C(=O)CSc1ncnc2c1cnn2-c1ccccc1)C1CCS(=O)(=O)C1 (stereo not drawn),–,14.1 µM (active)
CCc1noc(C)c1C(=O)Nc1nc2ccc(OC)cc2s1,-17.2% (inactive),–
CN(C(=O)c1cccc(NC(=O)Cc2ccc(NC(=O)C3CCCN(C(=O)C4CCCC4)C3)cc2)c1)C1CCC1 (stereo not drawn),-26.3% [at 8.37 µM] (inactive),–
CCOC(=O)CSc1nnc(CNc2ccc(F)cc2)o1,2.35% (inactive),–
Cc1cccc2nc(CSc3nc4[nH]ncc4c(=O)n3-c3cccc(Cl)c3)cc(=O)n12,-0.622% [at 0.335 µM] (inactive),–
Cc1noc(C)c1S(=O)(=O)N(C)C[C@H]1Oc2ccc(NC(=O)C3CC3)cc2C(=O)N([C@H](C)CO)C[C@@H]1C,11.4% (inactive),–
Cc1ccc(C(=O)CCC(=O)N(C)CC(=O)Nc2c(Cl)cccc2Cl)cc1,-24.2% (inactive),–
Cc1ccc(OCC(=O)Oc2ccccc2[N+](=O)[O-])cc1,30.2% (inactive),–

SMILES,"activity change, negative = inhibition",Potency
CCC(=O)c1ccc(OCC(=O)N(CC)CC2COc3ccccc3O2)cc1 (stereo not drawn),-3.1% (inactive),–
Cc1ccc(C)c(NC(=O)COC(=O)CSc2ccccc2)c1,-8.78% (inactive),–
CCCCCCSc1ccc([C@@H]2[C@@H]3C(=O)N(CC)C(=O)[C@@H]3[C@]3(C(=O)OC)CCCCN23)cc1OC,5.98% (inactive),–
CC(=O)NCCC(=O)Nc1nc(-c2ccc3c(c2)OCCO3)cs1,-11.8% (inactive),–
Cc1ccc(NC(=O)C(C)OC(=O)Cc2c[nH]c3ccccc23)cc1S(=O)(=O)N1CCOCC1 (stereo not drawn),-6.29% (inactive),–
CCCCN(CC)CCCNC(=O)CS(=O)(=O)Cc1nc(-c2cccc(OC)c2)oc1C,–,inactive and 20 µM (active)
COc1ccc(C(=O)NCC(=O)N/N=C/c2cccnc2)cc1,17.2% (inactive),–
Cc1ccc(C)c(NC(=O)COC(=O)c2nn(C)c(=O)c3ccccc23)c1,22.1% (inactive),–
COc1cc(F)c(C2=CC(=O)CC(C)(C)C2)cc1F,0.584% (inactive),–
Cc1cccc(NC(=O)c2ccccc2NC(=O)C(C)(C)C)n1,14.2% (inactive),–
O=C(COC(=O)c1ccccn1)NNC(=O)c1ccc(Br)cc1,12.5% (inactive),–
COc1ccccc1-n1nnnc1SCC(=O)NC(=O)Cc1ccccc1,3.1% (inactive),–
CCCn1c(=N)n(CC(=O)c2ccc(Cl)c(Cl)c2)c2ccccc21,–,10 µM (active)
CC(=O)C(CC(=O)N1CCCC1)C(=O)Nc1ccc(Cl)cc1 (stereo not drawn),6.34% (inactive),–
CCOc1ccc(S(=O)(=O)N2CCC(C(=O)NCC(=O)Nc3cccc(Cl)c3C)CC2)cc1,5.38% (inactive),–
CN(C(=O)c1cccc(NC(=O)Cc2ccc(NC(=O)C3CCN(C(=O)C4CCCCC4)CC3)cc2)c1)C1CCC1,-11.4% [at 8.37 µM] (inactive),–
CCC(=O)Nc1ccc(C(=O)CSc2nnc(CNc3ccc(Cl)cc3)o2)cc1OC,–,5.01 µM (active)
COc1ccc(CCNC2=C(Cl)C(=O)N(Cc3ccccc3)C2=O)cc1OC,–,12.6 µM (active)
Cc1ccccc1Nc1nc(N)nc(COC(=O)CCC(=O)c2ccc(F)cc2)n1,9.47% (inactive),–
COc1ccc(Cl)cc1NC(=O)COc1ccc2c(c1)OCO2,-5.11% (inactive),–
COc1ccccc1C(=O)Nc1ccc(C)c(S(=O)(=O)N2CCCCC2)c1,–,7.08 µM (active)
Cn1c(=O)[nH]c(=O)c2c1nc(N1CCN(C(c3ccccc3)c3ccccc3)CC1)n2CCO,–,10 µM (active)
Cc1cc(C(C)(C)C)n2nc(C)c(-c3ccccc3)c2n1,9.38% (inactive),–
CC(CNC(=O)Cn1cnc2c(OCc3ccccc3)ncnc21)c1ccccc1 (stereo not drawn),2.55% (inactive),–
COc1ccccc1CNS(=O)(=O)c1cc(C(=O)NCc2ccccn2)c(Cl)cc1Cl,-7.19% (inactive),–
CC(=O)N1c2ccc(S(=O)(=O)N3CCCC(C(=O)Nc4ccc(C)cc4C)C3)cc2CC1C (stereo not drawn),-8.23% (inactive),–

# Source: PubChem BioAssay AID651820 (National Center for Advancing Translational Sciences (NCATS), 2012)
